Laboratory results reported in PubChem BioAssay.
Activity calls are given as the source filed them.

What was measured:
[1] = binders of probe aFSTL3 on microarray, primary screen, stem cell growth factor project, biochemical, small-molecule microarray, fluorescence 635/667 (AID 1064); conditions: higher = more signal;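 note: measures binding of the biotinylated anti-FSTL3 antibody to printed compounds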
[2] = binders from COS7 lysate, DM2A8 probe, primary screen, torsin A project, cell lysate, small-molecule microarray, fluorescence 635/667 (AID 1065); conditions: higher = more signal, COS7 lysate expressing mutant human TOR1A
[3] = binders of probe aFGF2 on microarray, primary screen, stem cell growth factor project, biochemical, small-molecule microarray, fluorescence 635/667 (AID 1067); conditions: higher = more signal;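 note: measures binding of biotinylated aFGF2 protein to printed compounds on slides; z-score merges feature fluorescence and signal-to-noise across triplicate slides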
[4] = binders of probe aFGF10 on microarray, primary screen, stem cell growth factor project, biochemical, small-molecule microarray, fluorescence 635/667 (AID 1071); conditions: higher = more signal;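 note: score merges 667 nm spot intensity and signal to noise from triplicate slides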
[5] = target: Neurogenic locus notch homolog protein 2 (Homo sapiens) (UniProt Q04721); assay: Notch2 binders on small-molecule microarrays, primary screen, biochemical, small-molecule microarray, 635 nm fluorescence, stem cell growth factors (AID 1073); conditions: Notch2 binding, higher = more signal
Neurogenic locus notch homolog protein 2 (Homo sapiens), sequence (Q04721 whole entry, looked up, canonical isoform): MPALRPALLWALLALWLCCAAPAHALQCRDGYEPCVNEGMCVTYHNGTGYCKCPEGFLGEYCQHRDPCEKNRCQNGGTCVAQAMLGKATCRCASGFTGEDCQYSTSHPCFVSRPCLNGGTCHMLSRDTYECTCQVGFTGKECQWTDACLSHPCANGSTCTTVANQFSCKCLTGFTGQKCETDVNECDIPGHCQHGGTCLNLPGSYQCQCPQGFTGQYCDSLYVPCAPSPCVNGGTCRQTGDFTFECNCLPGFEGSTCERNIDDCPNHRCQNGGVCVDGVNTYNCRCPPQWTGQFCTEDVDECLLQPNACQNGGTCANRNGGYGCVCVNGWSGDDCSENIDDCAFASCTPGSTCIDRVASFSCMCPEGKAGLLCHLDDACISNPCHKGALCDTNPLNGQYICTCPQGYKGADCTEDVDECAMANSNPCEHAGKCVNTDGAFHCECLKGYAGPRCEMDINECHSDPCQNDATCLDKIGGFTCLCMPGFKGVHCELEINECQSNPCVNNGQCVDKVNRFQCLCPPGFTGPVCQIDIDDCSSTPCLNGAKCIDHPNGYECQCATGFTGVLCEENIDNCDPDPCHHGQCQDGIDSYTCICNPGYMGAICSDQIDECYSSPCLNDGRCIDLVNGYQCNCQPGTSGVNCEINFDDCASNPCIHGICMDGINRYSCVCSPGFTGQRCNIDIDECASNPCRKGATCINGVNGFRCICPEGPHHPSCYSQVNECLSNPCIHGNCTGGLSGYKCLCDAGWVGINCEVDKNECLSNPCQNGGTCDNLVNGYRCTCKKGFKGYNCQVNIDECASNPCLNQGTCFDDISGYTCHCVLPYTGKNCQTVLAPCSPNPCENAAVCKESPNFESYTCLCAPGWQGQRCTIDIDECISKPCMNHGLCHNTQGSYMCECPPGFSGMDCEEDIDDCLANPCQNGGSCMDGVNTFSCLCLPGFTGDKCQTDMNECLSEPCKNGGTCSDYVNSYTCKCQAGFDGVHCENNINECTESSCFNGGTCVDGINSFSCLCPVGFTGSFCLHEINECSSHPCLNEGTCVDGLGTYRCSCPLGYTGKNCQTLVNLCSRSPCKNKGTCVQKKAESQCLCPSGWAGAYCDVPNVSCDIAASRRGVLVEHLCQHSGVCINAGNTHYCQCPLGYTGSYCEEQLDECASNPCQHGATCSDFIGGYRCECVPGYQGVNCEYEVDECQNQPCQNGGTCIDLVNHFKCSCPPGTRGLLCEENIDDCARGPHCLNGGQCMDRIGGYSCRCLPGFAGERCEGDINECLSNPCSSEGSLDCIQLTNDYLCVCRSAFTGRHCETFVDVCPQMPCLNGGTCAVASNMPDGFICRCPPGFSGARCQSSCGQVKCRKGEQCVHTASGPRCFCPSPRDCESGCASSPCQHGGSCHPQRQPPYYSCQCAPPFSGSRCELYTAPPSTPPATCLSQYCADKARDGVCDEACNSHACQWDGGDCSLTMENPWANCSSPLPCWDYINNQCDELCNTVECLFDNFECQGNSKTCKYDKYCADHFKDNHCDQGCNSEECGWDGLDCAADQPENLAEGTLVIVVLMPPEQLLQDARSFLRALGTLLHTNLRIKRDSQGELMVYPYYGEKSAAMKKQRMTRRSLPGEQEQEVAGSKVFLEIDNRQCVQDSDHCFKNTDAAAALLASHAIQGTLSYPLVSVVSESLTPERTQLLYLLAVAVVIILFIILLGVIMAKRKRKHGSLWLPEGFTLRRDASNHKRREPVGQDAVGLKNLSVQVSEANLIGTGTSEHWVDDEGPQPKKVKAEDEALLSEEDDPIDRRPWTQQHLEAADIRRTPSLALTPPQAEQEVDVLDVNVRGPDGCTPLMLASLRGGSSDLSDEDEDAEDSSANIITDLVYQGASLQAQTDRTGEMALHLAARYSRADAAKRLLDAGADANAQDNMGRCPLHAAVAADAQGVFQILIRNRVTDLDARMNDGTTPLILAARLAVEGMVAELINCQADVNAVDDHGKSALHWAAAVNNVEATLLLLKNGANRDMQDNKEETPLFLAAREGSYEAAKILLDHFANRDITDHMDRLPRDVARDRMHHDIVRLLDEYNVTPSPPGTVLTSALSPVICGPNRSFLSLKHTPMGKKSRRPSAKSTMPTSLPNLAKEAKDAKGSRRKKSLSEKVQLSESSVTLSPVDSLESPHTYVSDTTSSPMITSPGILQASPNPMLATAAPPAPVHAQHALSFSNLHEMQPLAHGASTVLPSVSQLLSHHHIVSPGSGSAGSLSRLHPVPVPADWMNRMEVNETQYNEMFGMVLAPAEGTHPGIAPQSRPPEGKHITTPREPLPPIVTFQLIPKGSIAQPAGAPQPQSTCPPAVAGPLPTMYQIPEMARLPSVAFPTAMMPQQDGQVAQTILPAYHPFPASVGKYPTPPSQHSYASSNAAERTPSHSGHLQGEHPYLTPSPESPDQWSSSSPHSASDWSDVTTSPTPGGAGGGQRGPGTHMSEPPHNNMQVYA

[6] = target: Pro-neuregulin-1, membrane-bound isoform (Homo sapiens) (UniProt Q02297); assay: NRG1 binders on small-molecule microarrays, primary screen, psychiatric disease protein project, biochemical, small-molecule microarray, fluorescence 635/667 (AID 1075); conditions: NRG1 binding, 635 nm fluorescence, higher = more signal;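 note: score combines 667 nm spot fluorescence with signal to noise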
Pro-neuregulin-1, membrane-bound isoform (Homo sapiens), sequence (Q02297 whole entry, looked up, the tested form may be a part, canonical isoform): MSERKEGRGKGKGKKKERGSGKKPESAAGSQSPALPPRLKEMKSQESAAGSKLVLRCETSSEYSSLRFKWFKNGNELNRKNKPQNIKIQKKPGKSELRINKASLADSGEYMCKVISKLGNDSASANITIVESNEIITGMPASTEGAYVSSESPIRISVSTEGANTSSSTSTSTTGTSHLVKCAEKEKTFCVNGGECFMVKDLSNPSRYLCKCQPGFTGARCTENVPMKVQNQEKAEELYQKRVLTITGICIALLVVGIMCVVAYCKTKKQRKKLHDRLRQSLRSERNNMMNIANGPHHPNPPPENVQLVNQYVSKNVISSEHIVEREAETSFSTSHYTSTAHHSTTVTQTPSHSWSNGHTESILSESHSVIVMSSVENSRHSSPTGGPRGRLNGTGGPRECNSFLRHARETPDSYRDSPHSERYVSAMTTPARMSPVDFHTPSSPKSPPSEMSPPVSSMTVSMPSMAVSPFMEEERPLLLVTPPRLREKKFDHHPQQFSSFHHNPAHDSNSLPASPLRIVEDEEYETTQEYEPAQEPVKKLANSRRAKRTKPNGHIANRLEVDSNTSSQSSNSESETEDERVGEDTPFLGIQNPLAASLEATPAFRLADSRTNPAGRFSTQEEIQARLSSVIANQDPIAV

[7] = tested on: Neuregulin-1 EGF-like domain; assay: binders of neuregulin-1 EGF-like domain, primary screen, biochemical, small-molecule microarray, 635 nm fluorescence (AID 1081); conditions: small-molecule microarray binding, higher = more signal;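 note: binding of the protein to compounds printed on small-molecule microarray slides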
[8] = FRG1 promoter luciferase signal modulators, primary screen, FRG1 inhibition for FSHD, cell-based, C2C12 myotubes, firefly/Renilla luciferase, luminescence (AID 1084); conditions: higher = more signal, called active from +8 up or from −8 down
[9] = binders of probe aFST on microarray, primary screen, stem cell growth factor project, biochemical, small-molecule microarray, fluorescence 635/667 (AID 1086); conditions: higher = more signal;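 note: score merges 667 nm fluorescence with signal-to-noise of each printed compound spot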
[10] = binders of probe aHhip on microarray, primary screen, stem cell growth factor project, biochemical, small-molecule microarray, fluorescence 635/667 (AID 1087); conditions: higher = more signal;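 note: score merges spot fluorescence at 667nm with spot signal to noise ratio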

| Compound | composite z-score [1] | composite z-score [2] | composite z-score [3] | composite z-score [4] | composite z-score [5] | composite z-score [6] | composite z-score [7] | z-score [8] | composite z-score [9] | composite z-score [10] |
| --- | --- | --- | --- | --- | --- | --- | --- | --- | --- | --- |
| CC(C)CNC(=O)[C@@H]1c2ccccc2C(=O)N(C2Cc3ccccc3C2)[C@H]1c1ccc(CO)cc1 | 0.192 | -0.372 | -0.0737 | 0.261 | -0.51 | 1.29 | 1.39 | -1.56 (inactive) | -0.316 | -0.166 |
| C=CCNC(=O)[C@H]1[C@@H]2C(=O)O[C@@H](c3ccccc3)[C@@H](c3ccccc3)N2[C@@H](c2ccccc2OCCO)[C@]12C(=O)N(C(=O)OCCOC)c1ccccc12 | 0.041 | 0.3 | -0.0226 | 0.832 | 0.716 | 1.54 | 1.13 | -2.27 (inactive) | 0.186 | 0.0623 |
| CCCC[C@H]1OB(O)C[C@H]2C1=C(C)C[C@H]1C(=O)C=CC(=O)[C@H]12 | -0.567 | -0.0474 | -0.0887 | 0.309 | 0.425 | 0.532 | 0.698 | 0.358 (inactive) | 0.189 | 0.176 |
| C=C(C(=O)CC[C@@H](OC(C)=O)c1cccc(OCCO)c1)C(C)C | -0.0377 | 0.108 | -0.0996 | 0.365 | -0.768 | 1.92 | 0.568 | 0.44 (inactive) | -0.337 | -0.0672 |
| CCCCCCCCCCC(O)C1C=CC2C(=O)N(C)C(=O)C2N1N1CCCCC1 (stereo not given) | 0.449 | -0.346 | -0.213 | -1.1 | -1.96 | 0.252 | -0.413 | -0.635 (inactive) | -0.744 | -0.0423 |
| Cc1ccc(S[C@]2(C(=O)NCCN3CCOCC3)CC(=O)N(C3CCCCC3)[C@@H]2c2ccc(CO)cc2I)cc1 | -1.01 | 0.866 | -0.0687 | 0.841 | 0.955 | 1.61 | 1.22 | -2.05 (inactive) | 0.259 | -0.279 |
| C=CCC(OC(C)=O)[C@@H]1[C@@H](N(Cc2ccc(-c3cccc(C(F)(F)F)c3)o2)C(=O)c2cccc3ccccc23)c2cc(OCCCO)ccc2N1C(=O)c1ccc2ccccc2n1 (stereo not given in full) | 0.672 | 0.584 | -0.0242 | 0.232 | -0.381 | 0.0262 | -0.393 | -0.147 (inactive) | -0.111 | 0.185 |
| C[N+](C)(C)CCCCCCNC(=O)[C@H]1C[C@H]2C(=O)NCC(=O)N2[C@H]1c1cccc(OCCO)c1 | -0.513 | 0.44 | -0.0316 | 0.817 | -0.0407 | 0.205 | 1.27 | 2.33 (inactive) | -0.393 | -0.737 |
| C=CCC(OC(C)=O)[C@@H]1[C@@H](N(Cc2ccc(-c3cccc(C(F)(F)F)c3)o2)C(=O)c2cccc3ccccc23)c2cc(OCCCO)ccc2N1C(=O)c1ccc2ccccc2c1 (stereo not given in full) | 0.125 | -0.132 | -0.0909 | 0.224 | -0.365 | 0.62 | -0.332 | 0.141 (inactive) | -0.0637 | -0.15 |
| CC(=O)NCCCC[C@@H]1NC(=O)[C@@H]2C[C@H](C(=O)NCCCCCC[N+](C)(C)C)[C@H](c3ccc(O)cc3)N2C1=O | 0.101 | 0.437 | -0.224 | 0.204 | 0.472 | 0.148 | 1.23 | 3.02 (inactive) | -0.0677 | 0.0881 |
| CCOC(=O)C[C@H]1[C@H](OC(=O)Cc2ccc3c(c2)OCO3)[C@@H](NC(=O)c2ccccc2)c2cc(OCCCO)ccc2N1C(=O)Cc1ccc(OC)cc1 | -0.483 | 0.147 | -0.0038 | 0.306 | 0.523 | 0.726 | 0.049 | -2.56 (inactive) | -0.249 | -0.261 |
| CN(C)C(=O)[C@]1(Cc2ccccc2)N=C(c2ccc(OCCCO)cc2)O[C@@H]1c1ccccc1 | -0.129 | 0.984 | 0.0376 | 1.08 | 1.46 | 1.78 | 1.28 | -0.306 (inactive) | 0.952 | 0.127 |
| O=C1C2C=CC(C(O)c3ccc([N+](=O)[O-])cc3)N(Nc3ccccc3)C2C(=O)N1c1ccccc1 (stereo not given) | -0.228 | 0.0467 | 0.0589 | -0.115 | 1.4 | 1.07 | 1.25 | -0.699 (inactive) | 0.564 | 0.211 |
| Cc1ccc(S[C@]2(C(=O)NC3CC3)CC(=O)N(Cc3cc(C(F)(F)F)cc(C(F)(F)F)c3)[C@@H]2c2ccc(CO)cc2I)cc1 | 0.385 | 1.11 | 0.21 | 0.0945 | -0.262 | 0.212 | 1.27 | 0.528 (inactive) | 0.457 | -0.494 |
| Cc1ccc(S[C@]2(C(=O)NCCCN(C)C)CC(=O)N(Cc3ccccc3Cl)[C@@H]2c2ccc(CO)cc2I)cc1 | 1.23 | -0.42 | -0.0996 | -0.855 | -1.17 | 1.07 | 0.801 | -1.4 (inactive) | 0.141 | -0.0346 |
| COC(=O)C(CC#Cc1ccc2c(c1)[C@]1(C(=O)N2)[C@H](c2ccc(O)cc2)N2[C@H](c3ccccc3)[C@H](c3ccccc3)OC(=O)[C@H]2[C@@H]1C(=O)N1CCc2cc(OC)c(OC)cc2C1)C(=O)OC | -0.312 | 0.475 | -0.0692 | 0.59 | 1.07 | 0.296 | 1.27 | 1.63 (inactive) | 0.652 | -0.0755 |
| COC(=O)[C@@]1(Cc2ccc(F)cc2)[C@H]2c3cc(C(=O)N(C)C)n(CCO)c3C[C@H]2CN1C(=O)c1ccccc1 | 0.135 | -0.311 | 0.169 | 0.429 | 1.5 | 2.16 | 1.06 | -1.11 (inactive) | 0.433 | 0.218 |
| COCCn1c(C(=O)N2CCCC2)cc2c1C[C@H]1CN(C(=O)c3ccccc3)[C@@](Cc3ccccc3)(C(=O)OC)[C@@H]21 | 0.288 | 1.16 | 0.576 | 0.888 | 1.11 | 2.16 | 1.42 | 2.7 (inactive) | 1.11 | 0.688 |
| C=CC[C@]1(C(=O)N(C)C)COC(c2ccc(OCCCO)cc2)=N1 | 1.11 | 2.23 | 0.23 | 0.744 | 0.221 | 1.83 | 1.42 | 0.233 (inactive) | 0.459 | 0.0373 |
| O=C1c2ccccc2[C@@]2(Cc3ccccc3N(Cc3ccccc3)C2=O)[C@H](c2ccc(CO)cc2)N1Cc1ccccc1 | 0.55 | -0.0642 | -0.078 | -0.221 | -0.476 | -0.605 | -0.564 | 0.161 (inactive) | -0.351 | -0.0645 |
| COc1ccc([Si](C)(C)[C@H]2[C@H](CCO)O[C@@]3(C(=O)N(Cc4ccc(N5CCOC5=O)cc4)c4ccccc43)[C@@H]2C)cc1 | 0.173 | 0.306 | -0.137 | 0.034 | -0.0425 | 1.11 | 0.664 | -4.39 (inactive) | -0.083 | -0.0994 |
| CCCC=C(CCC)[C@@H](NC(=O)c1ccccc1)c1ccc(C(=O)OC)cc1 | 0.0872 | 0.78 | 0.502 | 0.752 | 0.541 | -0.0843 | 1.19 | 3.19 (inactive) | 1.01 | 1.09 |
